G9a inh: inhibitors of human histone lysine methyltransferase G9a; Q96KQ7; G9a H3K9 monomethylation, AlphaScreen, 2 h; Potency, µM (doses to about 102 µM), for inactives: at the highest dose activity, negative = inhibition, most hits filed as inhibitors; actives 8.8% (n = 350,000); note: % is set by controls: 0 for no effect and ±100 for the full control effect; nearly all actives have a fitted effect of over 75% in size
Target sequence (Q96KQ7 913-1193 limits assumed): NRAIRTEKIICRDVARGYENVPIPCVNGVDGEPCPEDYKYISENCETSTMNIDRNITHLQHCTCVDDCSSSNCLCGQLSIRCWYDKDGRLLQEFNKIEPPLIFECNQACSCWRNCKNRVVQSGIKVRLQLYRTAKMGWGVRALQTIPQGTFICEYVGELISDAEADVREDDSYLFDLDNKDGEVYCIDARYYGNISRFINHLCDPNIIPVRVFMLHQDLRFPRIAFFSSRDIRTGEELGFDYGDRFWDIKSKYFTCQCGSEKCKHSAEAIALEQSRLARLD
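Methyltransferase reactions run at room temperature for 2 h (20 nM enzyme, 500 nM biotin-H3K9 peptide, 20 uM SAM) after a 15 min compound preincubation; product detected by AlphaScreen beads and anti-H3K9me1 antibody.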
BAZ2B block: blocks human BAZ2B. Potency, µM (top dose mostly 114 µM), without a hit: at the top dose activity change, negative = inhibition, most hits filed as inhibitors. actives 4.4% (n = 360,000). AID 504333. AlphaScreen BAZ2B-H3K14Ac peptide displacement; note: % is set by controls: 0 for no effect and ±100 for the full control effect; nearly all actives have a fitted effect of over 60% in size
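Complex of BAZ2B and biotin-H3K14Ac (50 nM apiece) forms over 30 min at RT, then faces library compounds up to 110 uM for another 30 min; AlphaScreen beads added, 20 min dark incubation, luminescence read.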
HP1b chromo inh: HP1-beta chromodomain-methylated histone interaction inhibition; P83916; AlphaScreen HP1-beta / biotin-H3K9me3 peptide binding; Potency, µM (top dose mostly 114 µM), without a hit: at the highest dose activity change, negative = inhibition, actives largely listed as inhibitors; actives 0.56% (n = 390,000); AID 540317; note: nearly all actives have a fitted effect of over 70% in size
Target sequence (P83916 whole entry, looked up): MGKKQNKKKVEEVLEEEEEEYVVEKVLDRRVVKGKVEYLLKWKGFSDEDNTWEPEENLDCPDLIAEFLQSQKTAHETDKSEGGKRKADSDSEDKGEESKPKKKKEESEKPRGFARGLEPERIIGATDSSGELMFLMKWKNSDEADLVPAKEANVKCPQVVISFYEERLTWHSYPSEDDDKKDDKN
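Compound inhibition of the preformed complex between 50 nM HP1-beta and 50 nM biotinylated H3K9me3 peptide was read by AlphaScreen. Buffer was PBS pH 7.4 with 0.01% Tween-20. Incubations ran 30 min at room temperature, with 10 ug/mL donor/acceptor beads.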
L3MBTL1 block: blocks human L3MBTL1; AlphaScreen L3MBTL1–H3K9me1 peptide binding; Potency, µM (series often up to 57.1 µM), inactives show top-dose activity, negative = inhibition, usual class: inhibitors; actives 0.66% (n = 230,000); AID 485360; note: % is set by controls: 0 for no effect and ±100 for the full control effect; nearly all actives have a fitted effect of over 60% in size
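L3MBTL1 (50 nM) pre-complexed 30 min with biotinylated H3(1-15)K9me1 peptide (75 nM), then compounds added for 30 min at room temperature; AlphaScreen streptavidin donor/nickel chelate acceptor beads (10 ug/mL final) read after 30 min dark incubation.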
JMJD2A Tudor: JMJD2A Tudor domain (human) inhibition. O75164. AlphaScreen JMJD2A-Tudor / H3K4me3 peptide binding. actives 4.4% (n = 390,000). Potency, µM (series often up to 114 µM), for the others: at the highest dose activity change, negative = inhibition, actives largely listed as inhibitors. AID 504339; note: % is set by controls: 0 for no effect and ±100 for the full control effect; nearly all actives have a fitted effect of over 50% in size
Sfp inh: blocks B. subtilis Sfp PPTase activity; Q9F4F7; Biochemical Sfp PPTase activity, qHTS; Potency, µM, for the others: largest response in the series, negative = inhibition, actives largely listed as inhibitors; actives 3.5% (n = 310,000); AID 1490;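 note: the enzyme is Sfp with the accession as filed and its product quenches rhodamine fluorescence; 0% = enzyme reaction without inhibitor and -100% = no enzyme wells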
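Step 1, compound plus 15 nM Sfp-PPTase, 15 min, room temperature. Step 2, add rhodamine-CoA (5 uM) and BHQ-2-YbbR (12.5 uM). Step 3, read 525/598 nm fluorescence at 0 and 30 min.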
* = called active by the depositor; ? = inconclusive; . = not tested or not shown; ! = a repeat was not active; [ ] = remark or other dose. Rows were chosen to be rich in hits. Some 12% of all compounds tested hit in one or more screens of this group. Calls come from the whole dose curve; as a rule, active = well fitted curve in the direction sought with a large enough effect; inconclusive = small, poorly fitted or top-dose-only effect, or another doubt; inactive = no such curve, though single readings can be large; an effect the other way counts as inactive or inconclusive. Potency is the fitted concentration of half-maximal effect.

SMILES	G9a inh	BAZ2B block	HP1b chromo inh	L3MBTL1 block	JMJD2A Tudor	Sfp inh
CCC(C)n1c(=N)c(C(=O)NC2CCCCC2)cc2c(=O)n3cc(C)ccc3nc21 (stereo not drawn)	-47.1%[59 µM]	3.2%	20.9%	.	1.0%	.
CCN1CCSc2ccc(C(=O)NCc3ccc(OC(C)C)cc3)cc21	44.7µM*!	-32.2%	20.7%	-8.5%	-20.4%	3.7%
CC(=O)c1ccccc1OC(=O)CCN1C(=O)c2ccccc2C1=O	-11.6%	-11.7%	36.0%	9.8%	-9.8%	-1.5%
O=C(COC(=O)c1cc[n+]([O-])cc1)NC(=O)c1ccc(OC(F)F)cc1	.	.	25.7%	-3.7%	-18.6%	.
CC(C)Cn1c(-c2csc3c2CCCC3)n[nH]c1=S	8.91µM*	?	0.7%	-6.6%	79.4µM*	?
CN1CCN(S(=O)(=O)c2ccc(N(C)Cc3ccc(C(F)(F)F)cc3)c([N+](=O)[O-])c2)CC1	-13.3%[12.7 µM]	39.8µM*	?	-22.9%	25.1µM*	.
COc1ccc(CCNC(=O)CSc2ccc(-c3ccccc3)nn2)cc1	-10.9%	5.1%	.	1.9%	.	-2.8%
CC(C)c1ccc(C(=O)NCCCN(C)C)cc1	?	7.5%	7.9%	1.8%	-5.0%	6.4%
COc1ccc(C(=O)NNC(=S)NC(=O)/C=C/c2cccs2)cc1	3.2%	-6.0%	11.1%	1.0%	-21.5%	0.6%
CSCC[C@H](NC(=O)[C@@H]1CCCN1C(=O)CNC(=O)[C@H](CCCCN)NC(=O)[C@H](Cc1cnc[nH]1)NC(=O)[C@H](CO)NC(=O)[C@H](CC(C)C)NC(=O)[C@H](CCCN=C(N)N)NC(=O)[C@@H]1CCCN1C(=O)[C@H](CCCN=C(N)N)NC(=O)[C@@H]1CCC(=O)N1)C(=O)N1CCC[C@H]1C(=O)N[C@@H](Cc1ccccc1)C(=O)O	.	.	.	.	.	6.3%
Cc1n[nH]c(=O)c2c(NC(=O)CSc3nnc(C4CC4)n3C)oc(C)c12	39.8µM*	-38.4%	47.2%	2.8%	-13.8%	.
COc1ccc(C2CC(c3ccccc3)=NN2C(=O)CN2CCN(Cc3ccccc3)CC2)cc1 (stereo not drawn)	?	35.5µM*	-30.7%	-15.7%	79.4µM*	18.3%
COc1ccc(-c2cc(C(C)=O)c(C)n2CCC(=O)NCc2ccc(F)cc2)cc1	?	79.4µM*	33.5%	.	-17.0%	.
Cc1ccc(NC(=O)CCCn2nc(C)c3sc4ccccc4c3c2=O)c(Cl)c1	?	-16.6%	16.6%	.	-25.8%	.
O=[N+]([O-])c1ccc(/C=C/c2ccncc2)cc1	6.3%[12.7 µM]	-24.2%	4.7%	.	-28.2%	14.2%
CCOc1ccccc1C(=O)Nc1cccc2ccc(C)nc12	-5.4%[59 µM]	-3.1%	13.6%	.	-13.6%	.
Nc1cc(S(=O)(=O)Nc2cc(Cl)ccc2Cl)ccc1N1CCOCC1	11.2µM*	-33.9%	?	-1.5%	?	11.2µM*
CN(C)c1ccc(CNC(=O)CCCN2C(=O)CCn3nc(-c4cccn4C)cc32)cc1	?	39.8µM*	-3.2%[57 µM]	.	?	.
Nc1cc(S(=O)(=O)O)cc2ccc(S(=O)(=O)O)cc12	.	.	-22.3%	.	-11.0%	.
COc1ncc2ncc(=O)n(C3CC3)c2n1	-17.5%[0.501 µM]	.	.	.	.	24.5%
COC(=O)C(C)N1C(=O)S/C(=C\c2ccc(-c3ccc(C(=O)O)cc3C)o2)C1=O (stereo not drawn)	39.8µM*	?	?	.	?	-1.3%
Cc1cc(C(=O)CSc2nnc(-c3ccccc3)n2Cc2ccc3c(c2)OCO3)c(C)n1C	28.2µM*	-5.8%	29.3%	-1.3%	-9.8%	-6.6%
CCN(C(=O)Cn1cnc2c1c(=O)n(C)c(=O)n2C)c1ccccc1C	-4.8%[59 µM]	-3.0%	12.5%	.	-15.7%	.
Cn1nc(C(F)(F)F)c2cc(C(=O)O)sc21	2.7%	-8.3%	21.0%	.	-3.0%[11.4 µM]	6.9%
Cc1ccc(NC(=O)CN2CCN(C(=O)c3ccco3)CC2)cc1S(=O)(=O)N(C)C	.	.	?	.	6.31µM*	.

Screening data (PubChem BioAssay)
